In ChEMBL document CHEMBL3433997, “St. Jude Leishmania screening dataset” (2016):

Key:
Type in all cases: functional
[1] = target: Solute carrier family 2, facilitated glucose transporter member 1 (Homo sapiens) (UniProt P11166); test: ST_JUDE_LEISH: Cytotoxicity at 2uM final concentration against transgenic Leishmania Mexicana promastigotes LmGLUT1 that are glucose transport deficient and complemented with the human glucose transporter GLUT1. Activity is measured by DNA content using SYBR green in vitro
Chain of Solute carrier family 2, facilitated glucose transporter member 1 (Homo sapiens) (P11166 whole entry): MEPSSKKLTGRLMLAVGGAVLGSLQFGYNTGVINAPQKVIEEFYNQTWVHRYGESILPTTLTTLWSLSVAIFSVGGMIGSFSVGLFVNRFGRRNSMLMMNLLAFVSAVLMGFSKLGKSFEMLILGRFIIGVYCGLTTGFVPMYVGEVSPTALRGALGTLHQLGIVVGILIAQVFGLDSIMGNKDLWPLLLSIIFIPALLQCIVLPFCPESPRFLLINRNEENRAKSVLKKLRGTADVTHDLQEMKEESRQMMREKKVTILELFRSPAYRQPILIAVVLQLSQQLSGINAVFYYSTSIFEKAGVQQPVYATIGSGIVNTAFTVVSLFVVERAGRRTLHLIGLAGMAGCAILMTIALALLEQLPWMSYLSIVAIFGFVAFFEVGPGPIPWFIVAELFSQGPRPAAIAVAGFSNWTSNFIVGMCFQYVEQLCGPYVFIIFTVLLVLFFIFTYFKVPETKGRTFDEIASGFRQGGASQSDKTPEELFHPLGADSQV

[2] = target: Hexose transporter 1 (Plasmodium falciparum) (UniProt O97467); test: ST_JUDE_LEISH: Cytotoxicity at 2uM final concentration against transgenic Leishmania Mexicana promastigotes LmPfHT that are glucose transport deficient and complemented with the Plasmodium falciparum hexose transporter. Activity is measured by DNA content using SYBR green in vitro
[3] = target: Glucose transporter (Leishmania mexicana) (UniProt O61059); test: ST_JUDE_LEISH: Cytotoxicity at 2uM final concentration against transgenic Leishmania Mexicana promastigotes LmGT2 that are glucose transport deficient and complemented with the L. Mexicana glucose transporter 2. Activity is measured by DNA content using SYBR green in vitro

## Cc1ccc2c(NC(=O)Nc3ccc(N(C)C)cc3)cc(C)nc2c1
[1]
  inhibition: 5.9%
[2]
  inhibition: 5.56%
[3]
  inhibition: 6.28%

## CCc1c(CCNCCc2cccc(CCNCCc3ccc(OC)c(OC)c3CC)c2)ccc(OC)c1OC
[1]
  inhibition: 2.06%
[2]
  inhibition: -1.49%
[3]
  inhibition: 0.27%

## O=C(Nc1ccc(-c2ccc(-c3nc4ccccc4[nH]3)s2)cc1)Nc1ccc(F)c(F)c1F
[1]
  inhibition: 0.57%
[2]
  inhibition: -1.5%
[3]
  inhibition: -0.77%

## COC(=O)c1cccc(CNCc2cccc(-c3ccc(-c4nc5ccccc5[nH]4)s3)c2)c1
[1]
  inhibition: 0.25%
[2]
  inhibition: 2.5%
[3]
  inhibition: 1.96%

## O=C(NCC1Cc2cc(Oc3ccccc3)ccc2O1)c1ccc([N+](=O)[O-])o1 (centres undefined)
[1]
  inhibition: 7.98%
[2]
  inhibition: 10.4%
[3]
  inhibition: 3.24%

## CCOC(=O)CNC(=O)c1cc(=O)c2ccccc2o1
[1]
  inhibition: 0.86%
[2]
  inhibition: 0.78%
[3]
  inhibition: 0.44%

## OC(CNC1CCCCC1)Cn1c2ccc(Br)cc2c2cc(Br)ccc21 (centres undefined)
[1]
  inhibition: 0.51%
[2]
  inhibition: 0.28%
[3]
  inhibition: 0.64%

## COc1ccccc1CCNc1nc(C)cc(NCCC(=O)Nc2ccccc2)n1
[1]
  inhibition: 1.82%
[2]
  inhibition: 2.34%
[3]
  inhibition: 1.43%

## O=C(CN1CCN(S(=O)(=O)C=Cc2ccccc2)CC1)Nc1cc(C(F)(F)F)ccc1Cl
[1]
  inhibition: 9.54%
[2]
  inhibition: 7.6%
[3]
  inhibition: 8.72%

## COc1ccc2nccc([C@@H](O)CN3CCC(NCc4ccc5c(n4)NCCC5)CC3)c2c1
[1]
  inhibition: 6.88%
[2]
  inhibition: 6.43%
[3]
  inhibition: 6.5%

## CCN(CC)CCCCCNc1c2ccc(Cl)cc2nc2ccc(OC)cc12
[1]
  inhibition: 2.17%
[2]
  inhibition: 1.26%
[3]
  inhibition: 1.52%

## COc1ccc(Cl)cc1-c1nc(C(=O)NCCN2CCCCC2)c(C(C)C)s1
[1]
  inhibition: -3.64%
[2]
  inhibition: -0.2%
[3]
  inhibition: 3.06%

## O=c1[nH]ccc2nc(N[C@@H]3CCNC3)nc(Nc3cccc(S(=O)(=O)N4CCOCC4)c3)c12
[1]
  inhibition: 2.94%
[2]
  inhibition: 3.93%
[3]
  inhibition: 0.85%

## Cc1cc2nc(-c3ccc(OCC(=O)NCc4ccc(C(C)(C)C)cc4)cc3)[nH]c2cc1C
[1]
  inhibition: 6.86%
[2]
  inhibition: 7.11%
[3]
  inhibition: 6.35%

## O=C(Nc1cccc(-c2nn3ccccc3c2-c2ccnc(Nc3ccc(NCCCN4CCOCC4)c(F)c3)n2)c1)c1c(F)cccc1F
[1]
  inhibition: 46.9%
[2]
  inhibition: 30.5%
[3]
  inhibition: 5.22%

## CN1CCc2cc(Br)c(O)cc2C1Cc1ccccc1Cl (centres undefined)
[1]
  inhibition: -1.43%
[2]
  inhibition: -1.61%
[3]
  inhibition: -2.87%

## O=[N+]([O-])c1cccc(CNCC2CCN(CC3CCCCC3)CC2)c1
[1]
  inhibition: -0.61%
[2]
  inhibition: 3.2%
[3]
  inhibition: 2.98%

## COc1ccc2ncc(Cl)c(NCC3(O)CCC(NCc4ccc5c(n4)NC(=O)CS5)CC3)c2n1 (centres undefined)
[1]
  inhibition: 4.63%
[2]
  inhibition: 3.3%
[3]
  inhibition: 1.82%

## COC(=O)Nc1ccc(-c2ccc(C(=O)NC3CCN(C[C@H](O)c4ccnc5ccc(OC)cc45)CC3)cc2)c(C)c1
[1]
  inhibition: 0.51%
[2]
  inhibition: 0.01%
[3]
  inhibition: -1.03%

## N#Cc1cccc(C(O)C2CN(CCC3CCCCC3)CCC2(O)c2ccccc2)c1 (centres undefined)
[1]
  inhibition: -1.82%
[2]
  inhibition: -0.13%
[3]
  inhibition: 2.48%

## COc1ccc2nccc(NC(=O)C3CCC(NCc4cnc(SC)c([N+](=O)[O-])c4)CC3)c2n1 (centres undefined)
[1]
  inhibition: 10.5%
[2]
  inhibition: 10.3%
[3]
  inhibition: 20.7%

## CN1CCN(c2ccnc3ccc(NC(=O)Cc4ccc(Br)c5ccccc45)cc23)CC1
[1]
  inhibition: 0.81%
[2]
  inhibition: 0.37%
[3]
  inhibition: 2.02%

## COc1ccc(OCCCN2CCN(CC(c3ccc(F)cc3)N3CCN(C(C)C)CC3)CC2)c2ccccc12 (centres undefined)
[1]
  inhibition: 5.57%
[2]
  inhibition: 5.69%
[3]
  inhibition: 5.07%

## O=C(c1ccc([N+](=O)[O-])o1)N1CCC(Cc2ccc(C(F)(F)F)cc2)CC1
[1]
  inhibition: 9.05%
[2]
  inhibition: 22.5%
[3]
  inhibition: 0.45%

## COc1cccc(-c2cnc(N)c(-c3nc4ccc(F)cc4[nH]3)c2)c1
[1]
  inhibition: 5.87%
[2]
  inhibition: 7.53%
[3]
  inhibition: 4.49%

## C=C[C@H]1CN(CCCCCCC)CC[C@H]1C[C@@H](Cc1ccnc2ccc(OC)cc12)OC(=O)[C@](OC)(c1ccccc1)C(F)(F)F
[1]
  inhibition: 0.1%
[2]
  inhibition: -0.32%
[3]
  inhibition: -3.72%

## O=C(C=Cc1ccc(C(=O)Nc2ccc(C3=NCCN3)cc2)cc1)Nc1ccc(C2=NCCN2)cc1
[1]
  inhibition: 5.16%
[2]
  inhibition: 5.38%
[3]
  inhibition: 5.13%

## CCn1ncc(Cl)c1CN(C)S(=O)(=O)c1ccc(Br)cc1
[1]
  inhibition: -0.68%
[2]
  inhibition: -0.62%
[3]
  inhibition: -2.26%

## Cc1cc(=O)c(-c2ccc(OCCSc3ccc(C(F)(F)F)cn3)cc2)c(C)[nH]1
[1]
  inhibition: 2.89%
[2]
  inhibition: 5.13%
[3]
  inhibition: 2.2%

## C=CCn1c(Sc2ccc(C#N)c([N+](=O)[O-])c2)nnc1-c1cccc(Cl)c1
[1]
  inhibition: -1.46%
[2]
  inhibition: -0.51%
[3]
  inhibition: -1.95%

## OCC1CCN(Cc2ccc(-c3ccc(-c4nc5cc(C(F)(F)F)ccc5[nH]4)cc3)cc2)CC1
[1]
  inhibition: 5.9%
[2]
  inhibition: 8.94%
[3]
  inhibition: 3.07%

## CCCCc1ccc(-c2ccc(-c3c(C)[nH]c(C)c(Br)c3=O)cn2)cc1
[1]
  inhibition: 2.88%
[2]
  inhibition: 3.53%
[3]
  inhibition: 1.52%

## COc1ccc(-c2nc(NC(=O)CS(=O)(=O)c3ccccc3)sc2C)cc1
[1]
  inhibition: 8.8%
[2]
  inhibition: 4.92%
[3]
  inhibition: 1.25%
